# Source: paper PMC8384837, “Expanding the binding specificity for RNA recognition by a PUF domain”
# Changes are numbered by the printed parent chain.
# How the values were obtained:
# Assay in all cases: yeast three-hybrid, YBZ-1, SC-Leu-His + 0.5 mM 3-AT, 4 days
# Conditions in all cases: tags: N-Gal4 AD-HA kept; label: inside an RPR1-promoter hybrid RNA with tandem MS2 sites; ssRNA
# PUM1 PUF domain R7-RNR = PUM1 PUF domain R7-RNR (Homo sapiens, UniProt Q14671 828-1176, S1079R;E1083R)
# Procedure, shortened: (§1)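 Matching RNA elements and Pumilio-1 PUF domain libraries, randomized at the three base-contacting residues of every repeat, were co-expressed from a centromeric plasmid in strain YBZ-1 (LexA–MS2 coat fusion, HIS3 reporter). The repeat regions were PCR-amplified and Illumina-sequenced from cells grown four days on SC-Leu (input) or SC-Leu-His + 0.5 mM 3-AT (selection). The interaction score is the log change in variant frequency from input to selection. It is computed in log2, with a pseudocount of 1 for absent variants.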
# PUM1 PUF domain R8-RKV = PUM1 PUF domain R8-RKV (Homo sapiens, UniProt Q14671 828-1176, N1122R;Y1123K;Q1126V)
# Procedure, shortened: as §1
# PUM1 PUF domain R8-LYL = PUM1 PUF domain R8-LYL (Homo sapiens, UniProt Q14671 828-1176, N1122L;Q1126L)
# Procedure, shortened: as §1
# PUM1 PUF domain R8-KFL = PUM1 PUF domain R8-KFL (Homo sapiens, UniProt Q14671 828-1176, N1122K;Y1123F;Q1126L)
# Procedure, shortened: as §1
# PUM1 PUF domain R4-WGG = PUM1 PUF domain R4-WGG (Homo sapiens, UniProt Q14671 828-1176, N971W;H972G;Q975G)
# PUM1 PUF domain R4-WGG, sequence (Q14671 828-1176 N971W/H972G/Q975G): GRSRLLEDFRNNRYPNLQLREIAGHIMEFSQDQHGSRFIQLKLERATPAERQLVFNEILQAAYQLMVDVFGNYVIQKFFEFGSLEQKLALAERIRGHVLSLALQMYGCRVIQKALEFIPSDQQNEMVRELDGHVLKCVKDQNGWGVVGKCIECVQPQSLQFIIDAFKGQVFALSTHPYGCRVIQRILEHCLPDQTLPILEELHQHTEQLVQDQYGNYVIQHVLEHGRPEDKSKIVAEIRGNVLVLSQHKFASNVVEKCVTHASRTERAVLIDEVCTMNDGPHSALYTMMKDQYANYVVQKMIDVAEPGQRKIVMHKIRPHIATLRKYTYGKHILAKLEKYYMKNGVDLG
# Procedure, shortened: as §1
# PUM1 PUF domain R5-RFW = PUM1 PUF domain R5-RFW (Homo sapiens, UniProt Q14671 828-1176, C1007R;R1008F;Q1011W)
# Procedure, shortened: as §1
# PUM1 PUF domain R6-RYK = target: T1, PUM1 PUF domain R6-RYK (Homo sapiens, UniProt Q14671 828-1176, N1043R;Q1047K)
# T1 sequence: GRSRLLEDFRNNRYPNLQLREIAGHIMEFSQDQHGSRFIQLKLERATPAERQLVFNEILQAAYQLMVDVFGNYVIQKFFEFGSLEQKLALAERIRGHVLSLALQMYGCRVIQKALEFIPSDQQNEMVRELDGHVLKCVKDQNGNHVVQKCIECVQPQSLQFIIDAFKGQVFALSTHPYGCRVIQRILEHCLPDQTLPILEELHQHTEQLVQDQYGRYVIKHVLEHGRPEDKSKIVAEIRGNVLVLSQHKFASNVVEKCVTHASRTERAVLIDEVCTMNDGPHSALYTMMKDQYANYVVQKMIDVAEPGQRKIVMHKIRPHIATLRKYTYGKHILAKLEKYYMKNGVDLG
# Procedure, shortened: as §1
# PUM1 PUF domain R5-KYA = PUM1 PUF domain R5-KYA (Homo sapiens, UniProt Q14671 828-1176, C1007K;R1008Y;Q1011A)
# Procedure, shortened: as §1
# PUM1 PUF domain R3-THE = PUM1 PUF domain R3-THE (Homo sapiens, UniProt Q14671 828-1176, C935T;R936H;Q939E)
# Procedure, shortened: as §1
# PUM1 PUF domain R6-GWI = target: T2, PUM1 PUF domain R6-GWI (Homo sapiens, UniProt Q14671 828-1176, N1043G;Y1044W;Q1047I)
# T2 sequence: T1 sequence with R216G, Y217W, K220I
# Procedure, shortened: as §1
# PUM1 PUF domain R4-CRA = PUM1 PUF domain R4-CRA (Homo sapiens, UniProt Q14671 828-1176, N971C;H972R;Q975A)
# Procedure, shortened: as §1
# PUM1 PUF domain R1-GCK = PUM1 PUF domain R1-GCK (Homo sapiens, UniProt Q14671 828-1176, S863G;R864C;Q867K)
# Procedure, shortened: as §1
# PUM1 PUF domain R6-SRD = target: T3, PUM1 PUF domain R6-SRD (Homo sapiens, UniProt Q14671 828-1176, N1043S;Y1044R;Q1047D)
# T3 sequence: T1 sequence with R216S, Y217R, K220D
# Procedure, shortened: as §1
# PUM1 PUF domain R4-LHH = PUM1 PUF domain R4-LHH (Homo sapiens, UniProt Q14671 828-1176, N971L;Q975H)
# Procedure, shortened: as §1
# PUM1 PUF domain R5-RRF = PUM1 PUF domain R5-RRF (Homo sapiens, UniProt Q14671 828-1176, C1007R;Q1011F)
# Procedure, shortened: as §1
# PUM1 PUF domain R5-RAT = PUM1 PUF domain R5-RAT (Homo sapiens, UniProt Q14671 828-1176, C1007R;R1008A;Q1011T)
# Procedure, shortened: as §1
# PUM1 PUF domain R4-DHA = PUM1 PUF domain R4-DHA (Homo sapiens, UniProt Q14671 828-1176, N971D;Q975A)
# Procedure, shortened: as §1
# PUM1 PUF domain R5-CNH = PUM1 PUF domain R5-CNH (Homo sapiens, UniProt Q14671 828-1176, R1008N;Q1011H)
# Procedure, shortened: as §1
# PUM1 PUF domain R1-SRD = PUM1 PUF domain R1-SRD (Homo sapiens, UniProt Q14671 828-1176, Q867D)
# Procedure, shortened: as §1
# PUM1 PUF domain R6-VWI = target: T4, PUM1 PUF domain R6-VWI (Homo sapiens, UniProt Q14671 828-1176, N1043V;Y1044W;Q1047I)
# T4 sequence: T1 sequence with R216V, Y217W, K220I
# Procedure, shortened: as §1
sequence,measurement,setting,value
GGCUAGAACUAGUGGAUCCCCCGGCGCCCGGCGGCUCGAGCCCGGGUAAGUCUAAAUAGUCUGCAUGCCGCCGGGCGCCAUGCCUGCAGGUCGACUCUAGAAAACAUG,binding signal,PUM1 PUF domain R7-RNR,4.72 log2 enrichment (interaction score)
GGCUAGAACUAGUGGAUCCCCCGGCGCCCGGCGGCUCGAGCCCGGGUAAGUUUAAAUAGUCUGCAUGCCGCCGGGCGCCAUGCCUGCAGGUCGACUCUAGAAAACAUG,binding signal,PUM1 PUF domain R7-RNR,5.92 log2 enrichment (interaction score)
GGCUAGAACUAGUGGAUCCCCCGGCGCCCGGCGGCUCGAGCCCGGGUAAGCGUAAAUAGUCUGCAUGCCGCCGGGCGCCAUGCCUGCAGGUCGACUCUAGAAAACAUG,binding signal,PUM1 PUF domain R8-RKV,2.31 log2 enrichment (interaction score)
same,binding signal,PUM1 PUF domain R8-LYL,2.29 log2 enrichment (interaction score)
same,binding signal,PUM1 PUF domain R8-KFL,4.76 log2 enrichment (interaction score)
GGCUAGAACUAGUGGAUCCCCCGGCGCCCGGCGGCUCGAGCCCGGGUAAGUGUAAAUAGUCUGCAUGCCGCCGGGCGCCAUGCCUGCAGGUCGACUCUAGAAAACAUG,binding signal,PUM1 PUF domain R8-LYL,0.84 log2 enrichment (interaction score)
same,binding signal,PUM1 PUF domain R4-WGG,2.44 log2 enrichment (interaction score)
same,binding signal,PUM1 PUF domain R5-RFW,1.35 log2 enrichment (interaction score)
same,binding signal,PUM1 PUF domain R6-RYK,3.06 log2 enrichment (interaction score)
same,binding signal,PUM1 PUF domain R5-KYA,3.48 log2 enrichment (interaction score)
same,binding signal,PUM1 PUF domain R3-THE,2.11 log2 enrichment (interaction score)
same,binding signal,PUM1 PUF domain R6-GWI,2.34 log2 enrichment (interaction score)
same,binding signal,PUM1 PUF domain R4-CRA,3.82 log2 enrichment (interaction score)
GGCUAGAACUAGUGGAUCCCCCGGCGCCCGGCGGCUCGAGCCCGGGUAAGUGUGAAUAGUCUGCAUGCCGCCGGGCGCCAUGCCUGCAGGUCGACUCUAGAAAACAUG,binding signal,PUM1 PUF domain R5-RFW,2.92 log2 enrichment (interaction score)
same,binding signal,PUM1 PUF domain R5-KYA,0.9 log2 enrichment (interaction score)
GGCUAGAACUAGUGGAUCCCCCGGCGCCCGGCGGCUCGAGCCCGGGUAAGUGUAAAUUGUCUGCAUGCCGCCGGGCGCCAUGCCUGCAGGUCGACUCUAGAAAACAUG,binding signal,PUM1 PUF domain R1-GCK,1.58 log2 enrichment (interaction score)
GGCUAGAACUAGUGGAUCCCCCGGCGCCCGGCGGCUCGAGCCCGGGUAAGUGUAGAUAGUCUGCAUGCCGCCGGGCGCCAUGCCUGCAGGUCGACUCUAGAAAACAUG,binding signal,PUM1 PUF domain R4-WGG,1.6 log2 enrichment (interaction score)
GGCUAGAACUAGUGGAUCCCCCGGCGCCCGGCGGCUCGAGCCCGGGUAAGUGGAAAUAGUCUGCAUGCCGCCGGGCGCCAUGCCUGCAGGUCGACUCUAGAAAACAUG,binding signal,PUM1 PUF domain R6-SRD,4.81 log2 enrichment (interaction score)
GGCUAGAACUAGUGGAUCCCCCGGCGCCCGGCGGCUCGAGCCCGGGUAAGUGUAUAUAGUCUGCAUGCCGCCGGGCGCCAUGCCUGCAGGUCGACUCUAGAAAACAUG,binding signal,PUM1 PUF domain R4-WGG,3.71 log2 enrichment (interaction score)
same,binding signal,PUM1 PUF domain R4-LHH,4.06 log2 enrichment (interaction score)
GGCUAGAACUAGUGGAUCCCCCGGCGCCCGGCGGCUCGAGCCCGGGUAAGUGUCAAUAGUCUGCAUGCCGCCGGGCGCCAUGCCUGCAGGUCGACUCUAGAAAACAUG,binding signal,PUM1 PUF domain R5-RRF,3.03 log2 enrichment (interaction score)
same,binding signal,PUM1 PUF domain R5-RFW,3.42 log2 enrichment (interaction score)
same,binding signal,PUM1 PUF domain R5-KYA,3.04 log2 enrichment (interaction score)
same,binding signal,PUM1 PUF domain R5-RAT,3.06 log2 enrichment (interaction score)
GGCUAGAACUAGUGGAUCCCCCGGCGCCCGGCGGCUCGAGCCCGGGUAAGUGUACAUAGUCUGCAUGCCGCCGGGCGCCAUGCCUGCAGGUCGACUCUAGAAAACAUG,binding signal,PUM1 PUF domain R4-WGG,3.3 log2 enrichment (interaction score)
same,binding signal,PUM1 PUF domain R4-DHA,5.96 log2 enrichment (interaction score)
GGCUAGAACUAGUGGAUCCCCCGGCGCCCGGCGGCUCGAGCCCGGGUAAGUGUUAAUAGUCUGCAUGCCGCCGGGCGCCAUGCCUGCAGGUCGACUCUAGAAAACAUG,binding signal,PUM1 PUF domain R5-RRF,3.3 log2 enrichment (interaction score)
same,binding signal,PUM1 PUF domain R5-KYA,4.12 log2 enrichment (interaction score)
same,binding signal,PUM1 PUF domain R5-CNH,2.78 log2 enrichment (interaction score)
same,binding signal,PUM1 PUF domain R5-RAT,1.36 log2 enrichment (interaction score)
GGCUAGAACUAGUGGAUCCCCCGGCGCCCGGCGGCUCGAGCCCGGGUAAGUGUAAAUGGUCUGCAUGCCGCCGGGCGCCAUGCCUGCAGGUCGACUCUAGAAAACAUG,binding signal,PUM1 PUF domain R1-SRD,3.35 log2 enrichment (interaction score)
GGCUAGAACUAGUGGAUCCCCCGGCGCCCGGCGGCUCGAGCCCGGGUAAGUGUAAAUCGUCUGCAUGCCGCCGGGCGCCAUGCCUGCAGGUCGACUCUAGAAAACAUG,binding signal,PUM1 PUF domain R1-GCK,2.79 log2 enrichment (interaction score)
GGCUAGAACUAGUGGAUCCCCCGGCGCCCGGCGGCUCGAGCCCGGGUAAGUGAAAAUAGUCUGCAUGCCGCCGGGCGCCAUGCCUGCAGGUCGACUCUAGAAAACAUG,binding signal,PUM1 PUF domain R6-VWI,5.74 log2 enrichment (interaction score)
